Most compounds without a hit are left out; they make up all but 19% or so of the library.
TGFb inhibitor – qHTS for Inhibitors of TGF-b; HepG2 CAGA-GFP TGF-b/SMAD3 reporter, GFP fluorescence, 18 h; TGF-beta stimulated, 500 pg/mL final; Potency, µM (highest dose often 46.1 µM), for inactives: at the top dose activity, negative = inhibition, hits mostly inhibitors; hit rate 1.2% among 410,000; note: potency is the fitted concentration of half-maximal effect; % is set by controls: 0 for no effect and ±100 for the full control effect; nearly all actives have a fitted effect of over 65% in size
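Inhibition of TGF-beta-driven CAGA-GFP reporter expression in HEPG2 cells is measured by cellular GFP fluorescence after 18 h stimulation with 500 pg/mL recombinant TGF-beta in 1% FBS medium at 37 degrees C.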
DT40 TDP1 no CPT – qHTS for Inhibitors of human tyrosyl-DNA phosphodiesterase 1 (TDP1): qHTS in cells in absence of CPT; Potency, µM (top dose mostly 46.2 µM), without a hit: at the highest dose activity change, negative = growth inhibition, hits mostly inhibitors; DT40 Tdp1-/- hTDP1 cells, no CPT, ATP luminescence, 48 h; hit rate 15% among 420,000; note: potency is the fitted concentration of half-maximal effect; % is set by controls: 0 for no effect and ±100 for the full control effect; nearly all actives have a fitted effect of over 55% in size
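Camptothecin absent (DMSO only). Human TDP1-complemented DT40 knockout cells, 400 cells/well, 37 °C for minimum 48 hr; ATP measured via CellTiter-Glo, 30 min dark incubation, luminescence.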
HepG2 tox – qHTS for Inhibitors of TGF-b: Cytotox Counterscreen | HepG2 CAGA-GFP viability, ATP luminescence, 18 h | Potency, µM (doses to about 46.1 µM), for the others: at the top dose activity change, negative = cytotoxicity, usual class: cytotoxic | hit rate 0.76% among 410,000 | AID 588856, 2011; note: potency is the fitted concentration of half-maximal effect
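CellTiter-Glo luminescence gave cytotoxicity after 18 hours at 37 degrees C. The cells were HepG2 CAGA-GFP in 1% FBS DMEM, stimulated with 500 pg/mL TGF-beta after compound addition. %Activity was normalised to no-cell wells (complete cell-killing) and DMSO (no toxicity), and curves were fitted and classified.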
IL1B secr inh – qHTS for Inhibitors of Inflammasome Signaling: IL-1-beta AlphaLISA Primary Screen. AID 743279, 2014. activity change, % at 57.5 µM. THP-1 LPS/ATP IL-1B secretion, AlphaLISA, 16 h; stronger effect = lower value. hit rate 4.7% among 360,000; in the data active = activity change below about -50%; inconclusive = mostly about -30% to -49%; note: % is set by controls: 0 for no effect and ±100 for the full control effect
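Secreted IL-1B measured by AlphaLISA bead assay after 16 h compound exposure of THP-1 cells; compounds (final up to 57.5 uM) added 1 h before LPS (250 ng/mL) and ATP (1.25 mM) stimulation; lower signal means less secretion.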
TDP1 cell CPT – qHTS for Inhibitors of human tyrosyl-DNA phosphodiesterase 1 (TDP1): qHTS in cells in presence of CPT. chicken DT40 Tdp1-/-;hTDP1 cells + 20 nM CPT, ATP luminescence, 48 h. Potency, µM (highest dose often 46.2 µM), inactives show at the highest dose activity change, negative = growth inhibition, usual class: inhibitors. hit rate 12% among 420,000. AID 686979, 2013; note: potency is the fitted concentration of half-maximal effect; % is set by controls: 0 for no effect and ±100 for the full control effect; nearly all actives have a fitted effect of over 55% in size
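Chicken DT40 Tdp1-/- cells complemented with human TDP1, 400 cells/well, exposed to compounds plus 20 nM camptothecin for at least 48 h at 37 C; viability read as ATP content by CellTiter-Glo luminescence.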
S-ASM inh – Inhibitors of Secretory Acid Sphingomyelinase (S-ASM): qHTS. Sphingomyelin phosphodiesterase (Homo sapiens), P17405. placental ASM, HMU-PC fluorogenic substrate, 60 min. Potency, µM (top dose mostly 57.5 µM), without a hit: at the top dose activity change, negative = inhibition, actives largely listed as inhibitors. hit rate 0.006% among 340,000. AID 504937, 2011; note: potency is the fitted concentration of half-maximal effect
Target sequence (P17405 47-631 limits assumed): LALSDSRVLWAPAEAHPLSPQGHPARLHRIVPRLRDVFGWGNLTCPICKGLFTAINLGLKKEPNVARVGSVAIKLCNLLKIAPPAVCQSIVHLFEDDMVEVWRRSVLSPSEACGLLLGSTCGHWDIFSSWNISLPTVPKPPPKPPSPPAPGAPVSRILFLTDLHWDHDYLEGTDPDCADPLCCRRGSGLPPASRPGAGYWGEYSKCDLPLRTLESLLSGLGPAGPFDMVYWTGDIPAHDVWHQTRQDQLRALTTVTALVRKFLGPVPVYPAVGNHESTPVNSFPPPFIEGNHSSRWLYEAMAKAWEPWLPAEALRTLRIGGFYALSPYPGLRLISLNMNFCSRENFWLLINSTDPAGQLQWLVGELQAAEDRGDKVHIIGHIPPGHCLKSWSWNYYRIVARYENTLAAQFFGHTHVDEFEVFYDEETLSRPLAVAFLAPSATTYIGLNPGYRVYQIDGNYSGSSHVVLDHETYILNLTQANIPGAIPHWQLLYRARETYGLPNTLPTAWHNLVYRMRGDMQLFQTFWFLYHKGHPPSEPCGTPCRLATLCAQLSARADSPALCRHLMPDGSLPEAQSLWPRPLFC
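qHTS format. ASM enzyme prepared from human placenta hydrolyses the fluorogenic substrate HMU-PC0 (9 uM final) over 60 min at 37 °C after a 10 min compound preincubation.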
* = called active by the depositor. Unless noted, calls come from the whole dose curve; as a rule, active = well fitted curve in the direction sought with a large enough effect; inconclusive = small, poorly fitted or top-dose-only effect, or another doubt; inactive = no such curve, though single readings can be large; an effect the other way counts as inactive or inconclusive.

`COc1cc(Cl)c(C)cc1N1C(=O)CN(Cc2ccccc2)C1=S` gave TGFb inhibitor -26%, DT40 TDP1 no CPT inconclusive, HepG2 tox -27%, IL1B secr inh -9, TDP1 cell CPT -27% and S-ASM inh 2%.
COc1ccc(NC(=S)N2CCC(c3nc4ccccc4o3)CC2)c(OC)c1 was read as TGFb inhibitor 14%, DT40 TDP1 no CPT 0%, HepG2 tox 1%, IL1B secr inh -1, TDP1 cell CPT inconclusive and S-ASM inh -1%.
`COc1ccc(-c2csc(NC(=O)CS(=O)(=O)c3ccccc3)n2)cc1OC` gave TGFb inhibitor -1%, DT40 TDP1 no CPT 16µM*, HepG2 tox -22%, IL1B secr inh inconclusive and TDP1 cell CPT inconclusive.
Cc1cccc(Cn2cc(S(=O)(=O)c3cccc(Cl)c3)c(=O)c3cc(F)c(N4CCOCC4)cc32)c1 was read as TGFb inhibitor 0%, DT40 TDP1 no CPT -18%, HepG2 tox 6% and TDP1 cell CPT -1%.
Screening C/C(CC(=O)Nc1c(C)cc(C)cc1C)=N\NC(=O)Cc1ccccc1 returned TGFb inhibitor -1%, DT40 TDP1 no CPT -7%, HepG2 tox 14%, IL1B secr inh 3, TDP1 cell CPT 6% and S-ASM inh 4%.
`Cc1noc(C)c1COc1ccc(C(=O)NCc2cccs2)cc1` gave TGFb inhibitor 2%, DT40 TDP1 no CPT -23%, HepG2 tox -56%, IL1B secr inh -99*, TDP1 cell CPT -7% and S-ASM inh 1%.
Screening Cc1ccc(Cc2c(-c3ccc(Br)cc3)nc3ccc(Cl)cn23)cc1 returned TGFb inhibitor 1%, DT40 TDP1 no CPT inconclusive, HepG2 tox -2%, IL1B secr inh 23 and TDP1 cell CPT inconclusive.
COC(=O)c1ccc2nc(-c3ccco3)c(Cc3ccccc3C(F)(F)F)n2c1 was read as DT40 TDP1 no CPT inconclusive, IL1B secr inh 18 and TDP1 cell CPT inconclusive.
CC(=O)c1ccc(OCC(O)Cn2nnc3ccccc32)cc1 (stereo unspecified) was read as TGFb inhibitor 13%, DT40 TDP1 no CPT -21%, HepG2 tox -8%, IL1B secr inh 0, TDP1 cell CPT inconclusive and S-ASM inh -1%.
`O=C(NC(Sc1ccc(Cl)cc1)C(=O)O)c1ccccc1` (stereo unspecified) gave TGFb inhibitor -11%, DT40 TDP1 no CPT inconclusive, HepG2 tox -27%, IL1B secr inh -2 and TDP1 cell CPT 21µM*.
CC(=O)C1=C(O)CC(c2ccccc2)CC1=NCCc1c(C)[nH]c2ccc(C)cc12 (stereo unspecified) was read as TGFb inhibitor -5%, DT40 TDP1 no CPT inconclusive, HepG2 tox -8%, IL1B secr inh 1, TDP1 cell CPT inconclusive and S-ASM inh -9%.
`CCN1CCC(O)(/C=C/c2ccc(C(C)C)cc2)C(C(=O)/C=C/c2ccc(C(C)C)cc2)C1` (stereo unspecified) gave TGFb inhibitor 8.9µM*, DT40 TDP1 no CPT 23µM*, HepG2 tox 13µM*, IL1B secr inh -117*, TDP1 cell CPT 15µM* and S-ASM inh inconclusive.
For COCC(=O)Nc1nc(-c2ccc(C)cc2)c(C)s1 the results were TGFb inhibitor 4%, DT40 TDP1 no CPT inconclusive, HepG2 tox -54%, IL1B secr inh -5, TDP1 cell CPT -29% and S-ASM inh -4%.
Screening Cc1c(C(=O)OCc2ccccc2)[nH]c2c1C(=O)CC(c1ccc(C(C)(C)C)cc1)C2 (stereo unspecified) returned TGFb inhibitor -6%, DT40 TDP1 no CPT 18µM*, HepG2 tox -9% and TDP1 cell CPT inconclusive.
Screening C=CCOc1nc2c(c(=O)n(C)c(=O)n2C)n1Cc1c(Cl)cccc1Cl returned TGFb inhibitor -3%, DT40 TDP1 no CPT 21µM*, HepG2 tox -16%, IL1B secr inh -23, TDP1 cell CPT inconclusive and S-ASM inh -6%.
`CCOc1ccccc1CNCc1ccc(F)cc1` gave TGFb inhibitor 0%, DT40 TDP1 no CPT inconclusive, HepG2 tox 4%, IL1B secr inh -51*, TDP1 cell CPT -3% and S-ASM inh 3%.
Screening CN1CCN(Cc2nc3ccccc3c(=O)n2Cc2nc(-c3ccc([N+](=O)[O-])cc3)cs2)CC1 returned TGFb inhibitor 16µM*, DT40 TDP1 no CPT 5.8µM*, HepG2 tox 11µM*, IL1B secr inh -97*, TDP1 cell CPT 18µM* and S-ASM inh -4%.
For CCC(C)Sc1ccc([C@H]2N[C@@](C)(C(=O)OC)[C@H]3C(=O)N(C)C(=O)[C@@H]23)cc1OC (stereo partly specified) the results were TGFb inhibitor 4%, DT40 TDP1 no CPT inconclusive, HepG2 tox -8%, IL1B secr inh 17, TDP1 cell CPT -35% and S-ASM inh 2%.
For COc1ccc(CNC(=O)c2cc3c(C)nc4ccccc4c3o2)c(OC)c1 the results were TGFb inhibitor -26%, DT40 TDP1 no CPT 13µM*, HepG2 tox -28%, IL1B secr inh 45, TDP1 cell CPT 16µM* and S-ASM inh -11%.
Cc1ccc(C(=O)NCCCc2ccccc2)c(Cl)c1 was read as TGFb inhibitor 7%, DT40 TDP1 no CPT 8%, HepG2 tox -7%, IL1B secr inh -13, TDP1 cell CPT 14% and S-ASM inh 0%.
`Nc1ccc(O)c(-c2nc3ccccc3s2)c1` gave TGFb inhibitor -6%, DT40 TDP1 no CPT 16µM*, HepG2 tox -10%, IL1B secr inh -7, TDP1 cell CPT 13µM* and S-ASM inh 9%.
COc1cccc(CC(=O)N2CCN(c3ccccc3[N+](=O)[O-])CC2)c1 was read as TGFb inhibitor -1%, DT40 TDP1 no CPT -14%, HepG2 tox -28%, IL1B secr inh 21, TDP1 cell CPT inconclusive and S-ASM inh 8%.
`COc1ccc(-n2c(=O)c3c4c(sc3n(Cc3cc(C)ccc3C)c2=O)CN(C(C)=O)CC4)c(OC)c1` gave TGFb inhibitor inconclusive, DT40 TDP1 no CPT 23µM*, HepG2 tox -35% and TDP1 cell CPT inconclusive.
